Assay outcomes deposited in PubChem BioAssay by National Center for Advancing Translational Sciences (NCATS).
miR-21 act = qHTS Assay for Modulators of miRNAs and/orActivators of miR-21; HeLa miR-21 FLuc reporter, luciferase, 48 h; Potency, µM (highest dose often 38.3 µM), for inactives: at the top dose activity change, positive = activation, actives largely listed as activators; 340,000 tested, under 10 active; AID 2288, 2010;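 note: % of control where 0% means no effect; miR-21 action dims this reporter so a rising signal means less miR-21 action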
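Compounds were titrated across several concentrations (up to approximately 40 uM) and incubated 48 hours with HeLa miR-21-FLuc reporter cells (miR-21 target sequence downstream of FLuc, endogenous miR-21). Readout was firefly luciferase luminescence after lytic detection reagent.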
Nrf2 inh = Nrf2 qHTS screen for inhibitors; A549 ARE-Fluc reporter, luciferase luminescence, 18-24 h; Potency, µM (series often up to 46 µM), for the others: top-dose activity change, negative = inhibition, actives largely listed as inhibitors; 360,000 compounds, 2.1% hits; AID 504444, 2011; note: potency is the fitted concentration of half-maximal effect; % is set by controls: 0 for no effect and ±100 for the full control effect; nearly all actives have a fitted effect of over 60% in size
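Cells were seeded and rested 2 h, then exposed to compounds for 18-24 h. CellTiter-Fluor was read first as a viability measure. BugLite was added 15 min before the final luminescent read of ARE-luciferase activity in A549 cells.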
TSG101-PTAP inh = qHTS Assay for Iinhibitors of HIV-1 Budding by Blocking the Interaction of PTAP/TSG101. Fluorescence polarization, FITC-PTAP peptide / Tsg101 binding. Potency, µM (series often up to 115 µM), without a hit: at the highest dose activity change, negative = inhibition, most hits filed as inhibitors. 340,000 tested, under 10 active. AID 493005, 2010; active = well fitted inhibition curve with a large enough effect in the main read-out, with a control signal flat, not every such curve was filed as active; inconclusive = small, poorly fitted or top-dose-only effect, or effect the other way, or a change in a side signal; inactive = no such curve, though single readings can be large or run the other way; note: potency is the fitted concentration of half-maximal effect; % of control where 0% means no effect
Target sequence (Q99816 whole entry, looked up): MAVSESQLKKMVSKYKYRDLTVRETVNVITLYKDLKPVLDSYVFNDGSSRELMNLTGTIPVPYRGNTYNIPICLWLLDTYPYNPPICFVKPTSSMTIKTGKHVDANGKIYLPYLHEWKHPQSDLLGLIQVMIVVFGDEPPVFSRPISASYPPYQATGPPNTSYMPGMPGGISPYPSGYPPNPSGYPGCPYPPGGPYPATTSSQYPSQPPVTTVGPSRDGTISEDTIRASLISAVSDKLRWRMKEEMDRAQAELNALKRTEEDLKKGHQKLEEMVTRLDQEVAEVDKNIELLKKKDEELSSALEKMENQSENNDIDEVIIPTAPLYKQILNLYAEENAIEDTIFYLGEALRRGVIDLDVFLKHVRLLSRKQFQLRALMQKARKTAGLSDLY
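FP read-out: FITC-PTAP peptide, 50 nM final, binding Tsg101 binding domain, 10 uM final; 20 min, r.t.; 10 mM HEPES pH 7.5, 0.15 M NaCl, 0.01% Tween 20, 3 mM EDTA, 0.1 mM TCEP.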
GRP78 ERSR act = qHTS for Inducers of the Endoplasmic Reticulum Stress Response (ERSR) in Human Glioma: qHTS. 420,000 compounds, 0.02% hits. Potency, µM, without a hit: at the highest dose activation, most hits filed as activators. U87-MG GRP78 promoter luciferase reporter, 16 h. AID 602332, 2012; note: potency is the fitted concentration of half-maximal effect; series mostly up to about 76 µM; % of control where 0% means no effect; nearly all actives have a fitted effect of over 35% in size
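Stably transfected U87-MG human glioma cells carrying a GRP78-based luminescent sensor were seeded at 1000 cells/well, pin-dosed with compounds and incubated 16 h. Luciferase reagent was then added, and end-point luminescence was read after 10 min at room temperature.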
Nrf2 activator = qHTS of Nrf2 Activators. AREc32 ARE-luciferase reporter (MCF7-derived line), luminescence, 24 h. Potency, µM (doses to about 46.1 µM), without a hit: at the highest dose activation, usual class: activators. 410,000 compounds, 0.31% hits. AID 624171, 2012; note: potency is the fitted concentration of half-maximal effect; % of control where 0% means no effect; nearly all actives have a fitted effect of over 65% in size
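Cells of the AREc32 ARE-luciferase line are plated in OPTI-MEM containing 5% FBS and left overnight at 37 deg C. Compounds are pinned in, incubation continues 24 hr, and firefly luciferase signal is then measured.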
A549 tox = Nrf2 qHTS screen for inhibitors: counterscreen for cytotoxicity; Potency, µM (titrated, usually from 46 µM), for the others: at the top dose activity change, negative = cytotoxicity, usual class: inhibitors; AID 504648, 2011; A549 ARE-Fluc cells, CellTiter-Fluor viability, 18-24 h; 390,000 compounds, 0.16% hits; note: potency is the fitted concentration of half-maximal effect; % is set by controls: 0 for no effect and ±100 for the full control effect
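Cytotoxicity counterscreen: CellTiter-Fluor fluorescence was measured in A549 ARE_Fluc cells after 18-24 h of compound exposure in a concentration series. The subsequent BugLite luminescent read reports ARE-luciferase activity.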
* = called active by the depositor; ? = inconclusive; nt = no result given; ! = not active in a repeat; [ ] = dose if it differs, or a comment. Hits are enriched below; roughly 2.1% of the tested compounds scored in any of these assays. Unless noted, calls come from the whole dose curve; as a rule, active = well fitted curve in the direction sought with a large enough effect; inconclusive = small, poorly fitted or top-dose-only effect, or another doubt; inactive = no such curve, though single readings can be large; an effect the other way counts as inactive or inconclusive.

SMILES | miR-21 act | Nrf2 inh | TSG101-PTAP inh | GRP78 ERSR act | Nrf2 activator | A549 tox
COc1cc(=O)n2c(c1C(=O)N(C)Cc1nccs1)CCN(Cc1ccc(F)c(F)c1)CC2 | nt | nt | nt | -2% | nt | nt
Cc1ccc(CNC(=O)C(=O)NCC2OCCN2S(=O)(=O)c2ccc(Br)cc2)cc1 (configuration not stated) | 15% | 16µM* | nt | -3% | 5% | -4%
O=c1c2ccccc2nc(COc2ccccc2)n1/N=C/c1ccc(O)cc1O | 4% | 26µM* | -1% | 9% | -1% | -10%
Nc1ccc(C#Cc2ccc3c(=O)c4ccccc4oc3c2)cc1 | -43% | 10µM* | -1% | -3% | 3% | -8%
COc1ccc(Cc2nc3ccc(C(=O)NCc4cc(C)no4)cc3o2)cc1 | -46% | ? | nt | 3% | 3% | 1%
CCOC(=O)N(C(=O)c1ccccc1)c1ccccc1 | nt | nt | nt | 0% | nt | nt
Nc1nonc1N/N=C\c1ccccc1 | -13% | -1% | -2% | -4% | -1% | 3%
CCOC(=O)C1Nc2c(F)cc(C)cc2C2c3ccccc3CC12 (configuration not stated) | nt | -14% | 4% | 3% | 11µM* | 13%
Cc1cccc(-c2nnc(-c3ccccc3)o2)c1 | -47% | nt | -8% | 6% | 11µM* | 16%
CC1CN(Cc2cccn2-c2ncccn2)Cc2cc(Cl)ccc2O1 (configuration not stated) | nt | nt | nt | -3% | nt | nt
S=C(NCCCN1CCOCC1)N1CCN(c2nc(-c3ccccc3)cs2)CC1 | 22% | -11% | -3% | -3% | 4% | 1%
Cc1csc2ncnc(N3CCN(C(=O)Nc4ccc(OC(F)(F)F)cc4)CC3)c12 | 23% | 23µM* | -3% | 0% | 4% | ?
CC(C)c1ccc(NC(=O)C(c2ccccc2)N2CCC3(CC2)OCCO3)cc1 (configuration not stated) | -10% | 15µM* | -4% | -2% | 0% | -23%
CCOC(=O)c1sc(NC(=O)c2ccc(S(=O)(=O)N3CCCCC3)cc2)nc1-c1ccccc1 | 8% | 23µM* | 2% | -6% | 0% | -5%
COc1ccc2c(c1)OC(C)CN(CC(=O)NCc1cn[nH]c1-c1ccc(F)cc1)C2 (configuration not stated) | nt | nt | nt | -1% | nt | nt
OCCC#Cc1c(-c2ccsc2)sc2ccccc12 | 1% | 7% | -11% | -1% | 2.5µM* | 5%
CCOC(=O)c1c(C)nc2sc3c(=O)n(-c4ccc(C(C)=O)cc4)cnc3c2c1-c1ccc(Cl)cc1 | -5% | 23µM* | 0% | -3% | -1% | -19%
COc1cc(/C=C/c2ccc3c(Br)cc(Br)c(O)c3n2)ccc1O | ? | ? | -3% | 28µM* | ? | ?
c1ccc(NCCc2ccccn2)cc1 | nt | ? | -5% | 2% | 0% | 0%
O=C(OCn1ncc(Cl)c(Cl)c1=O)c1ccccc1Cl | 27% | 23µM* | -9% | -16% | ? | nt
CN(CC(=O)O)c1ccc(C=O)cc1 | nt | nt | nt | -4% | nt | nt
N#Cc1ccc(-c2cccnc2)nc1SCc1ccc(Cl)cc1Cl | -10% | -27% | -7% | -3% | -1% | -3%
COc1cc(C2C(C(=O)Nc3ccc(C)cc3C)=C(C)Nc3nc(SCc4ccccc4)nn32)cc(OC)c1OC (configuration not stated) | 0% | -2% | nt | -6% | 0% | 3%
COc1ccc(OC)c2sc(NC(=O)CCSc3ccccc3)nc12 | 2% | -9% | 1% | -7% | 4% | 4%
C=CCn1c(COc2cccc(C)c2C)nnc1SCC(=O)N1CCN(c2ccccc2)CC1 | 28% | 16µM* | -4% | -6% | 1% | ?
SMILES | miR-21 act | Nrf2 inh | TSG101-PTAP inh | GRP78 ERSR act | Nrf2 activator | A549 tox
CC(=O)c1ccccc1-c1ccc2c(c1)CC(CNC(=O)c1cc(C)on1)O2 (configuration not stated) | nt | nt | nt | 1% | nt | nt
COc1ccc(CCNC(=O)C(=O)NCC2OCCN2S(=O)(=O)c2ccc3c(c2)OCCO3)cc1 (configuration not stated) | -1% | 9.2µM* | -1% | -5% | 0% | -22%
COc1ccccc1C1N=C(Nc2nc3ccccc3o2)NC2=C1C(=O)CC(C)(C)C2 (configuration not stated) | nt | 3% | nt | -4% | nt | -3%
O=C1CCC(C(=O)Nc2cccc(S(=O)(=O)Nc3ccccc3F)c2)=NN1 | nt | 26µM* | -2% | -1% | 2% | 2%
COc1ccc(CN(CCN(C)C)c2ncccn2)cc1 | nt | nt | nt | -2% | nt | nt
CCNc1ccc(/C=C/c2ccnc3ccccc23)cc1 | nt | nt | nt | 0% | nt | nt
CO[C@H]1/C=C\O[C@@]2(C)Oc3c(C)c(O)c4c(O)c(c(C=NN5CCN(C6CCCC6)CC5)c(O)c4c3C2=O)NC(=O)C(C)=CC=C[C@H](C)[C@H](O)[C@@H](C)[C@@H](O)[C@@H](C)[C@H](OC(C)=O)[C@H]1C | nt | nt | nt | -2% | nt | nt
Cc1ccc(NC(=O)CSc2ccccc2)cc1S(=O)(=O)N1CCOCC1 | nt | -6% | -1% | 0% | -1% | 0%
Cn1c2c(c3cnc4cc(Cl)ccc4c31)CNCC2 | nt | 5% | nt | -2% | nt | -2%
COc1ccccc1N1CCN(Cc2nc(-c3ccc(F)cc3)oc2C)CC1 | 0% | ? | -5% | 0% | 4% | -12%
CC(C)(C)NC(=O)C(c1ccncc1)N(CC1CCCO1)C(=O)Cn1nnc(-c2ccc(F)cc2)n1 (configuration not stated) | 3% | -1% | -2% | -5% | -1% | 1%
CCC(NC(=O)CCl)c1ccc(C)cc1 (configuration not stated) | 24% | 23µM* | 0% | -11% | ? | ?
O=C(NCc1cccnc1)c1cnn(-c2ncc3c(n2)-c2ccccc2CCC3)c1C1CC1 | nt | nt | nt | -4% | nt | nt
O=C(Nc1cccc(S(=O)(=O)Nc2ccccc2Cl)c1)c1ccc(Cl)nc1 | ? | 5.2µM* | -1% | -3% | -1% | -15%
CSc1ncc(Cl)c(C(=O)Nc2ccc(S(=O)(=O)N3CCC(C)CC3)cc2)n1 | ? | 21µM* | nt | -2% | 0% | -9%
